The list is not random: actives were taken first. Their share in the collection is about 18%.
CtBP-E1A blk: blocks the CtBP interaction with E1A; AlphaScreen GST-E1A/His-CtBP binding, 1536-well; active compounds read low; 0.49% of 340,000 active; activity change, % (test concentration not listed); in the data active = activity change below about -65%; inconclusive = mostly about -30% to -63%
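GST-E1A and His-tagged CtBP (125 nM each as 5X stock) were preincubated with pin-transferred compound for 2 h at 37 °C in the dark, then glutathione donor and nickel acceptor beads were added for 1 h before AlphaScreen reading.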
DT40 TDP1 no CPT: qHTS for Inhibitors of human tyrosyl-DNA phosphodiesterase 1 (TDP1): qHTS in cells in absence of CPT; DT40 Tdp1-/- hTDP1 cells, no CPT, ATP luminescence, 48 h; Potency, µM (doses to about 46.2 µM), for inactives: at the highest dose activity change, negative = growth inhibition, actives largely listed as inhibitors; 15% of 420,000 active; AID 686978, 2013; note: potency is the fitted concentration of half-maximal effect; nearly all actives have a fitted effect of over 55% in size
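Seeded 400 DT40-hTDP1 cells/well (vehicle DMSO, no 20 nM CPT); pinned compounds; ≥48 hr at 37 °C; CellTiter-Glo luminescence as viability measure.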
TDP1 cell CPT: growth inhibition of DT40 Tdp1-/-;hTDP1 cells with camptothecin (screen for TDP1 inhibitors) | chicken DT40 Tdp1-/-;hTDP1 cells + 20 nM CPT, ATP luminescence, 48 h | Potency, µM (highest dose often 46.2 µM), inactives show at the highest dose activity change, negative = growth inhibition, most hits filed as inhibitors | 12% of 420,000 active; note: potency is the fitted concentration of half-maximal effect; nearly all actives have a fitted effect of over 55% in size
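Chicken DT40 Tdp1-/- cells complemented with human TDP1, 400 cells/well, exposed to compounds plus 20 nM camptothecin for at least 48 h at 37 C; viability read as ATP content by CellTiter-Glo luminescence.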
Six1-Eya2 inh: blocks human Six1 binding to Eya2; Q15475+O00167; AID 651725; 0.56% of 360,000 active; activity change, % (test concentration not listed); AlphaScreen GST-Six1/His-Eya2 binding, biochemical; active compounds read low; in the data active = activity change below about -65%; inconclusive = mostly about -30% to -63%
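AlphaScreen with GST-Six1 and His-Eya2 (5X mix: 250 nM and 500 nM), glutathione donor and nickel acceptor beads; buffer 50 mM Tris pH 8.0, 300 mM NaCl, 1 mM TCEP; 1 h at 37 C in the dark.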
IL1B secr inh: inhibitors of inflammasome signaling (IL-1 beta secretion); THP-1 LPS/ATP IL-1B secretion, AlphaLISA, 16 h; active compounds read low; 4.7% of 360,000 active; activity change, % at 57.5 µM; AID 743279; in the data active = activity change below about -50%; inconclusive = mostly about -30% to -49%
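THP-1 cells pretreated 1 hr with compounds (up to 57.5 uM final), then stimulated with LPS (250 ng/mL final) plus ATP (1.25 mM final); secreted IL-1B measured by AlphaLISA after 16 hr, decreased signal indicating inhibition.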
TDP1 block: TDP1 (human) enzyme inhibition; recombinant TDP1, AlphaScreen DNA substrate cleavage; Potency, µM (series often up to 130 µM), for inactives: top-dose activity change, negative = inhibition, usual class: inhibitors; 0.28% of 350,000 active; AID 485290; note: potency is the fitted concentration of half-maximal effect; nearly all actives have a fitted effect of over 40% in size
Target sequence (Q9NUW8 whole entry, looked up): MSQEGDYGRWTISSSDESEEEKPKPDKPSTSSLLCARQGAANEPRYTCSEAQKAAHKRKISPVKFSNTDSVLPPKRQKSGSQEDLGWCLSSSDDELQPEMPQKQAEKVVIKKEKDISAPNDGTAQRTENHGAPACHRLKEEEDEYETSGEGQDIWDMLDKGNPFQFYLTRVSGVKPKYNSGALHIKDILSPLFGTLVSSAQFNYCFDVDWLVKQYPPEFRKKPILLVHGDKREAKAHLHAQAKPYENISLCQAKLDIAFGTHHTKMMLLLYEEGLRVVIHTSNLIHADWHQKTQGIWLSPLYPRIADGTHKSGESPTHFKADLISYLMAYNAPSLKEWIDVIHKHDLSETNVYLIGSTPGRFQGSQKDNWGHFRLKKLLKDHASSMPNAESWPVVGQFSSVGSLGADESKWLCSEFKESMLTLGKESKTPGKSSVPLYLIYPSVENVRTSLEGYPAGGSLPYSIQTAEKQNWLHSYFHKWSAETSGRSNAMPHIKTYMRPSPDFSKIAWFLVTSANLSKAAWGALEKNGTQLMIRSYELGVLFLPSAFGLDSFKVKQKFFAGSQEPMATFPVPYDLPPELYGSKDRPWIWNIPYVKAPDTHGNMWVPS
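AlphaScreen read-out: signal falls as enzyme removes the 3' tyrosine-FITC from a 5'-biotinylated DNA oligo (15 nM, 5 min, RT). Enzyme was E. coli-made recombinant Tdp1 at 1 nM, exposed to compound for 15 min beforehand; beads 10 ug/ml, 10 min.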
* marks the source's active call; other numbers are inactive results. Unless noted, calls come from the whole dose curve; as a rule, active = well fitted curve in the direction sought with a large enough effect; inconclusive = small, poorly fitted or top-dose-only effect, or another doubt; inactive = no such curve, though single readings can be large; an effect the other way counts as inactive or inconclusive. % is set by controls: 0 for no effect and ±100 for the full control effect.

`COc1ccc(C)cc1S(=O)(=O)N1CCCCCC1` gave CtBP-E1A blk 14, DT40 TDP1 no CPT -11%, TDP1 cell CPT inconclusive, Six1-Eya2 inh 5, IL1B secr inh -4 and TDP1 block -2%.
`Cc1ccc(S(=O)(=O)N2CCC(C(=O)OCC(=O)N(CC(C)C)C3CCS(=O)(=O)C3)CC2)cc1C` (stereo not drawn) gave CtBP-E1A blk 0, DT40 TDP1 no CPT 2%, TDP1 cell CPT 3%, Six1-Eya2 inh 4, IL1B secr inh inactive and TDP1 block -11%.
CCc1ccc(C2CC(c3ccccc3)n3ncnc3N2)cc1 (stereo not drawn) was read as CtBP-E1A blk -2, DT40 TDP1 no CPT -29%, TDP1 cell CPT inconclusive, Six1-Eya2 inh 3, IL1B secr inh -14 and TDP1 block 5%.
`Cc1cc(=O)[nH]c(N/N=C/C2=C(N3CCOCC3)C(=C\c3ccc(Cl)cc3)/CC2)n1` gave CtBP-E1A blk -27, DT40 TDP1 no CPT 16µM*, TDP1 cell CPT 21µM*, Six1-Eya2 inh -28, IL1B secr inh 14 and TDP1 block 5%.
COC(=O)N/N=C\c1ccc(OC(=O)c2ccco2)cc1 was read as CtBP-E1A blk 4, DT40 TDP1 no CPT -9%, TDP1 cell CPT -13%, Six1-Eya2 inh -10, IL1B secr inh 6 and TDP1 block 5%.
Screening C#CCn1cc(/C=N/Nc2nc3ccccc3[nH]2)c2ccccc21 returned CtBP-E1A blk -21, DT40 TDP1 no CPT inconclusive, TDP1 cell CPT inconclusive, Six1-Eya2 inh -22, IL1B secr inh -92* and TDP1 block -2%.
`CC1CCN(C(=O)C(C)Sc2nc(-c3ccccc3)cc(C(F)(F)F)n2)CC1` (stereo not drawn) gave CtBP-E1A blk 14, DT40 TDP1 no CPT 29µM*, TDP1 cell CPT 26µM*, Six1-Eya2 inh 14, IL1B secr inh -29 and TDP1 block -4%.
Screening Cc1ccc(N=Cc2ccc(N(C)C)cc2)cc1C returned CtBP-E1A blk -1, DT40 TDP1 no CPT 5%, TDP1 cell CPT 6%, Six1-Eya2 inh 1, IL1B secr inh 15 and TDP1 block 0%.
Screening O=C1c2ccccc2NC(c2ccc(Cl)cc2Cl)N1Cc1ccccc1 (stereo not drawn) returned CtBP-E1A blk 6, DT40 TDP1 no CPT inconclusive, TDP1 cell CPT 23µM*, Six1-Eya2 inh 0, IL1B secr inh 4 and TDP1 block 5%.
For NS(=O)(=O)c1ccc(CCNC(=O)c2ccc3c(c2)N(Cc2ccccc2)CCS3)cc1 the results were CtBP-E1A blk 5, DT40 TDP1 no CPT -8%, TDP1 cell CPT 1%, Six1-Eya2 inh 2, IL1B secr inh 22 and TDP1 block 4%.
CCCCCCCCNc1ncnc2[nH]ncc12 was read as CtBP-E1A blk 3, DT40 TDP1 no CPT 3.7µM*, TDP1 cell CPT 4.6µM*, Six1-Eya2 inh 1 and IL1B secr inh -6.
Screening Cc1nn(C)cc1C=NCCOCc1ccccc1 returned CtBP-E1A blk 1, DT40 TDP1 no CPT 0%, TDP1 cell CPT 8%, Six1-Eya2 inh -1, IL1B secr inh 11 and TDP1 block 2%.
O=[N+]([O-])c1cc(S(=O)(=O)NCCN2CCOCC2)ccc1Cl was read as CtBP-E1A blk 8, DT40 TDP1 no CPT -10%, TDP1 cell CPT -5%, Six1-Eya2 inh 1, IL1B secr inh -84* and TDP1 block -5%.
For CCCN(CC(=O)Nc1ccc(Cl)cc1Cl)C(=O)/C=C/c1ccco1 the results were CtBP-E1A blk 0, DT40 TDP1 no CPT 16µM*, TDP1 cell CPT inconclusive, Six1-Eya2 inh 2, IL1B secr inh -24 and TDP1 block -1%.
Screening COc1ccc(-c2cc(C(=O)N/N=C(\C)c3cccnc3)c3cc(C)ccc3n2)cc1OC returned CtBP-E1A blk -2, DT40 TDP1 no CPT 1.2µM*, TDP1 cell CPT 8.2µM*, Six1-Eya2 inh -7, IL1B secr inh -22 and TDP1 block 4%.
O=C(Nc1c(C(=O)N2CCN(c3ccccc3)CC2)oc2ccccc12)c1ccccc1F was read as DT40 TDP1 no CPT inconclusive, TDP1 cell CPT inconclusive and TDP1 block 8%.
`CC(=O)c1ccc(N2CCN(C(=O)c3nn(C)c4c3CS(=O)(=O)c3ccccc3-4)CC2)cc1` gave CtBP-E1A blk 1, DT40 TDP1 no CPT inconclusive, TDP1 cell CPT inconclusive, Six1-Eya2 inh 1, IL1B secr inh -10 and TDP1 block 3%.
`CC(=O)[C@@]1(O)CC[C@H]2[C@@H]3C[C@H](C)C4=CC(=O)C=C[C@]4(C)[C@@]3(F)[C@@H](O)C[C@@]21C` gave CtBP-E1A blk 1, DT40 TDP1 no CPT -7%, TDP1 cell CPT inconclusive, Six1-Eya2 inh 5, IL1B secr inh -79* and TDP1 block 3%.
Screening O=C(CSc1nc2[nH]ncc2c(=O)n1-c1ccccc1)N1CCCCCC1 returned TDP1 block 3%.
For O=C(/C=C/c1ccccc1)Nn1cnc2ccccc2c1=O the results were CtBP-E1A blk inconclusive, DT40 TDP1 no CPT -98%, TDP1 cell CPT 16µM*, Six1-Eya2 inh -8, IL1B secr inh -3 and TDP1 block -1%.
Screening Cc1cccc(N2CCN(c3ncnc4c3nc3n4CCCCC3)CC2)c1C returned DT40 TDP1 no CPT inconclusive, TDP1 cell CPT 26µM* and TDP1 block 5%.
`COc1cc2cc(C(c3nnnn3C(C)(C)C)N3CCc4ccccc4C3)c(=O)[nH]c2cc1OC` (stereo not drawn) gave CtBP-E1A blk 0, DT40 TDP1 no CPT inconclusive, TDP1 cell CPT 18µM*, Six1-Eya2 inh -2, IL1B secr inh -18 and TDP1 block 7%.
CN(C(=O)CSc1nc2cc([N+](=O)[O-])ccc2n1-c1ccc(F)cc1)C1CCS(=O)(=O)C1 (stereo not drawn) was read as CtBP-E1A blk 0, DT40 TDP1 no CPT -18%, TDP1 cell CPT inconclusive, Six1-Eya2 inh 0, IL1B secr inh 6 and TDP1 block 3%.
`CCN(CC)C(=S)SCC(=O)Nc1ccc(F)cc1` gave CtBP-E1A blk 8, DT40 TDP1 no CPT inconclusive, TDP1 cell CPT 21µM*, Six1-Eya2 inh 31, IL1B secr inh -26 and TDP1 block -4%.
Cc1cc(/C=C2/SC(=S)N(c3cccc(C(F)(F)F)c3)C2=O)c(C)n1-c1cccnc1 was read as CtBP-E1A blk -29, DT40 TDP1 no CPT 0.73µM*, TDP1 cell CPT 0.73µM*, Six1-Eya2 inh inconclusive and IL1B secr inh inconclusive.
`COc1ccc(CNc2nc(SCc3ccccc3Cl)nc3ccccc23)cc1` gave DT40 TDP1 no CPT 16µM*, TDP1 cell CPT inconclusive and TDP1 block 0%.

Screening results: PubChem, National Center for Advancing Translational Sciences (NCATS)
